Compounds without any hit were thinned out: in the full panel of roughly 79,000, 15% have a hit. A number with no mark means an inactive call. Active and inactive are the calls of the source. No stated cut-off is given here; in the data, active means growth inhibition above about 70%; inactive means the rest.
Legend:
[1] = NCI Yeast Anticancer Drug Screen. Data for the rad50 strain (AID 155);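 further: 0% = growth of vehicle-only cultures of the same strain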; settings: S. cerevisiae rad50 strain growth inhibition; at 50.0 µM; hits give high values
In short: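 Genetically altered yeast (DNA repair pathway); compound treatment; growth inhibition vs vehicle ctrl.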

[2] = NCI Yeast Anticancer Drug Screen. Data for the mec2-1 strain (AID 157); settings: S. cerevisiae mec2-1 strain, at 50.0 µM, hits give high values
In short: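 Compounds were applied to mec2-1 yeast cells. Their growth was then compared with that of vehicle-treated cultures to give growth inhibition.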

[3] = NCI Yeast Anticancer Drug Screen. Data for the sgs1 mgt1 strain (AID 161);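 further: 0% = growth of cultures given vehicle only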; settings: S. cerevisiae sgs1 mgt1 strain, at 50.0 µM, hits give high values
In short: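 This yeast growth screen uses a strain with defined DNA-repair lesions; compound-treated growth is compared with vehicle-treated growth.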

[4] = NCI Yeast Anticancer Drug Screen. Data for the cln2 rad14 strain (AID 165);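 further: 0% = growth equal to vehicle treated cultures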; settings: S. cerevisiae cln2 rad14 strain, at 50.0 µM, hits give high values
In short: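 Strain: cln2 rad14 yeast, altered in cell cycle control and DNA damage repair. Read-out: growth inhibition vs vehicle.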

[5] = NCI Yeast Anticancer Drug Screen. Data for the bub3 strain (AID 167); settings: S. cerevisiae bub3 mutant strain, at 50.0 µM, hits give high values
In short: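 Yeast carrying a defined mutation is treated with each compound, and growth is compared with that of vehicle-exposed cells to give inhibition.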

[6] = NCI Yeast Anticancer Drug Screen. Data for the mlh1 rad18 strain (AID 175); settings: S. cerevisiae mlh1 rad18 strain growth inhibition; at 50.0 µM; hits give high values
In short: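 A repair-deficient yeast strain is exposed to test compound, and growth is scored relative to vehicle-treated controls.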

| SMILES | growth inhibition [1] | growth inhibition [2] | growth inhibition [3] | growth inhibition [4] | growth inhibition [5] | growth inhibition [6] [%] |
| --- | --- | --- | --- | --- | --- | --- |
| CC(=O)[C@@H](C)C(=O)N1C(=O)OC[C@@]12[C@@H]1CC[C@@H](C1)C2(C)C | -13.8% | -31.4% | -25.9% | -26.4% | 10.8% | -32 |
| CSCCC(NC(C)=O)C(C)=O (stereo unspecified) | 5.75% | -9.35% | -3.55% | -21.3% | -7.15% | 7.9 |
| Cc1ccc(C(=O)C[n+]2ccccc2)c(O)c1 | -5.45% | -9.9% | 8.85% | -38% | 4.65% | 14.1 |
| ClC1(Cl)C2CCOC21n1cnc2ccccc21 (stereo unspecified) | 11.8% | -5.1% | -8.3% | 4.95% | 8.25% | -11.2 |
| CNC(=O)c1ccc(/C=C/c2c[nH]c3ccccc23)[n+](C)c1 | -24.9% | -7.9% | -9.05% | -11.2% | -2.65% | -13.3 |
| Nc1ccc(Cn2cnc3c(=O)[nH]cnc32)cc1 | -11.7% | -6.45% | 7.7% | -45.9% | 6.85% | -5.4 |
| CC[Si](C)(C)COC(N)=O | -23.2% | 8.1% | -12.4% | -1.55% | -4.15% | -37 |
| c1ccc2c(c1)CCC2 | 12.1% | -10.2% | -23.1% | 1.55% | -18.1% | -6.6 |
| NC1=NC(=O)C(CC(=O)Nc2ccc([N+](=O)[O-])cc2[N+](=O)[O-])S1 (stereo unspecified) | -15.2% | -30.3% | 2.3% | 3.3% | 2% | -8.55 |
| COc1cc2c(cc1OC)C(C(=O)O)C(c1ccccc1)N(C)C2=O (stereo unspecified) | -36.8% | -11.8% | -6.5% | 19.4% | -13.2% | 3.25 |
| CSc1ncnc2ncn(C)c12 | 11.9% | -2.6% | 4.4% | -9.95% | 3.25% | 1.75 |
| CC1(C)OC(=O)C=C([O-])O1.CC1(C)OC(=O)C=C([O-])O1.CC[O-].CC[O-].[Ti+4] | -20.8% | -36.2% | 3.6% | -8.95% | -11.7% | -3.15 |
| O=C(Nc1ccccc1)OC1C(OC(=O)c2ccccc2)OC(COC(=O)c2ccccc2)C1OC(=O)c1ccccc1 (stereo unspecified) | -0.5% | 0.75% | 0.25% | -0.85% | -9.1% | -10.5 |
| Cc1ccc(N2CCCCN(c3ccc(C)cc3)/C(c3ccccc3)=C\2c2ccccc2)cc1 | -8.55% | -7.3% | -7% | -8.2% | -1.35% | -29.9 |
| COC1(OC)CC2OC1C1N=NN(C(=O)OC(C)(C)C)C21 (stereo unspecified) | 28.1% | 13.3% | 6.8% | 21.6% | 16.8% | 31.4 |
| CCN(CC)CCN(CCN(CC)CC)c1c(OC)cccc1OC | 5.8% | -13.2% | 9.25% | -14.4% | 9.15% | 15.8 |
| CN(C)C(=O)c1ccc(-c2ccccc2)cc1O | -10.3% | 20.2% | 0.05% | -18.1% | -10.1% | -4.65 |
| CN1C(=O)C23CCCN2C(=O)C1(C)SC(=N)S3 (stereo unspecified) | 2.35% | 7.6% | -2.55% | -45.4% | 2% | 4.95 |
| O=C(Nc1ccc(Br)cc1)OCC1CC2C=CC1C2 (stereo unspecified) | 43.5% | 70.8% (active) | 79.9% (active) | 42% | 33.9% | 47.4 |
| COC(=O)c1cccc2c(N)c(N)cc(C(=O)OC)c12 | 17.5% | 18.2% | 24.8% | 28.2% | 9.3% | 31.4 |
| C=C1C(=O)C=C2C=C3C(=O)C(C)(C)C[C@]3(O)C12C (stereo partly specified) | 84.3% (active) | 92% (active) | 89% (active) | 82.5% (active) | 86.2% (active) | -21.7 |

Source: PubChem BioAssay (NCI)
